# Pol iota inh = DNA polymerase iota (human) inhibition. Q9UNA4. Pol iota fluorescent replication assay, 10 min. Potency, µM (highest dose often 115 µM), inactives show at the highest dose activity, negative = inhibition, hits mostly inhibitors. 390,000 compounds, 1% hits. AID 588590; further: potency means the concentration at half of the fitted maximal effect
#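 Pol iota at 10 nM preincubated 15 min with compounds at room temperature; reaction started with fluorescent substrate, 50 nM final. Fluorescence read kinetically at 0 and 10 min; buffer-only wells as negative control.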
# POLH inh = DNA polymerase eta (human) inhibition | Q9Y253 | recombinant Pol eta, fluorescent DNA replication assay | Potency, µM (series often up to 114 µM), for inactives: at the top dose activity change, negative = inhibition, actives largely listed as inhibitors | 390,000 compounds, 1.2% hits | AID 588591; further: potency means the concentration at half of the fitted maximal effect; on the % scale 0 is the no-effect control and ±100 the full control effect
# Target sequence (Q9Y253 whole entry, looked up): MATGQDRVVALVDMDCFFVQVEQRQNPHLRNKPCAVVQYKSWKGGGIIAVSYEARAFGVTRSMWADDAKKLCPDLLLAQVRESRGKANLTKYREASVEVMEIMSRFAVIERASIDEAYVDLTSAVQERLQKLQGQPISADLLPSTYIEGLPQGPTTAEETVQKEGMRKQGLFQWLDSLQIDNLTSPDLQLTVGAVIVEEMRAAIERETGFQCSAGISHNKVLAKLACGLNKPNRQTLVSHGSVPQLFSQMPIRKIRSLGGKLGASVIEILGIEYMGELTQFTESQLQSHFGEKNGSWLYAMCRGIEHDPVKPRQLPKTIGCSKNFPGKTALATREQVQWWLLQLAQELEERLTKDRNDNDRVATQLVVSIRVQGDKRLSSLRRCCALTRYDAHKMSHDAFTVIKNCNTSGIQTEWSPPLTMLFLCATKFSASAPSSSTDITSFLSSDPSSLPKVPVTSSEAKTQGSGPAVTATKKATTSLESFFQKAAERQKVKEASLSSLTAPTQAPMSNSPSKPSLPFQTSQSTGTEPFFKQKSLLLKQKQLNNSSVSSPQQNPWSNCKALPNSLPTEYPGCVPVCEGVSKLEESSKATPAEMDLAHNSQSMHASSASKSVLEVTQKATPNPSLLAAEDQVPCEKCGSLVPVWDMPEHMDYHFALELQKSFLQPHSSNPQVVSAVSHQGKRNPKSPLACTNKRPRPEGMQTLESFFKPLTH
#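 Fluorescent replication assay: 50 nM final substrate added after a 15 min room-temperature compound preincubation with 10 nM enzyme. Signal taken at 0 min and again at 10 min.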
# PI5P4Ka inh = inhibitors of human PI5P4K alpha | P48426 | PI5P4Kalpha enzyme, ADP-Glo luminescence, 60 min; hits give low values | max response, % | 330,000 compounds, 1.2% hits | AID 652105; active means max response of -50% or lower; inconclusive means between -30% and -50%; inactive means -30% or higher; further: value at the top dose of about 77 µM; on the % scale 0 is the no-effect control and ±100 the full control effect
#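 Luminescence from ADP-Glo served as readout of PI5P4Kalpha activity in a qHTS format. Reaction: enzyme, substrate, compound, ATP at 5 microM final, 60 min at RT.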
# FEN1 inhibitor = human FEN1 inhibition. 390,000 compounds, 0.35% hits. P39748. Recombinant FEN1 flap cleavage, fluorescence, 15 min. Potency, µM (top dose mostly 114 µM), inactives show top-dose activity change, negative = inhibition, most hits filed as inhibitors; further: potency means the concentration at half of the fitted maximal effect; on the % scale 0 is the no-effect control and ±100 the full control effect; nearly all actives have a fitted effect of over 65% in size
#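 FEN1 at 10 nM, compound pretreatment for 15 min (room temperature), 50 nM final substrate to initiate; endpoint reads at 0 and 15 min; DMSO-only plates used as vehicle background.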
# Pol kappa inh = blocks human DNA polymerase kappa activity. Q9UBT6. purified Pol kappa, fluorescent DNA synthesis assay, 10 min. Potency, µM (top dose mostly 107 µM), without a hit: at the top dose activity, negative = inhibition, actives largely listed as inhibitors. 400,000 compounds, 0.53% hits; further: potency means the concentration at half of the fitted maximal effect; on the % scale 0 is the no-effect control and ±100 the full control effect
#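 10 nM Pol kappa preincubated 15 min at room temperature with compounds, then reaction started with substrate at 50 nM final. Fluorescence read kinetically at 0 and 10 min; buffer-only wells served as negative control.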
# POLB inh = blocks human DNA polymerase beta activity; P06746; Pol beta primer extension/strand displacement, fluorescence kinetic; Potency, µM (series often up to 114 µM), without a hit: at the highest dose activity change, negative = inhibition, most hits filed as inhibitors; 340,000 compounds, 1.3% hits; AID 485314; further: potency means the concentration at half of the fitted maximal effect; on the % scale 0 is the no-effect control and ±100 the full control effect
#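 Kinetic readout of DNA synthesis with strand displacement by Pol beta. Compound and 10 nM enzyme sit 15 min at room temperature; 50 nM substrate starts the reaction, read immediately and at 10 min.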
# * marks the source's active call; other numbers are inactive results; ? = inconclusive; . = no result shown; ! = not confirmed by another sample; [ ] = remark or other dose. Shown are actives, neighbours in structure and some others; about 2.8% of the full set was active somewhere. Unless noted, the call rests on the fitted dose curve; in most records, active means well fitted curve in the direction sought with a large enough effect; inconclusive means small, poorly fitted or top-dose-only effect, or another doubt; inactive means no such curve, though single readings can be large; an effect the other way counts as inactive or inconclusive.
SMILES,Pol iota inh,POLH inh,PI5P4Ka inh,FEN1 inhibitor,Pol kappa inh,POLB inh
O=C(CSc1ccc(Cl)cc1)Nc1ccc(-c2nc3ccccc3[nH]2)cc1,-44%,?,?,-16%,-16%,32µM*
COc1ccc2c(c1)Cc1sc(NC(=O)c3ccc(Cl)cc3)nc1-2,22µM*,-10%,.,?,?,0%
O=C(O)c1ccccc1N/N=C\c1ccnc2ccccc12,-22%,?,-68*,-8%,-5%,?
COc1ccc(-c2[nH]c(-c3ccc(C)cc3)nc2SCC(=O)NCc2ccco2)cc1OC,-11%,-5%,4,19%,6%,79µM*
Cc1nc(Nc2nc3ccccc3o2)nc2c1CCC2,2%,4%,-24,-3%,-17%,7%
CC(C)(C)n1ncc2c(=O)n(Cc3ccc(-c4ccccc4C#N)cc3)cnc21,20%,.,.,0%,13%,.
COc1cccc(CN(C)Cc2cc(=O)oc3c(C)c(C)ccc23)c1,-5%,-10%,10,-5%,8%,0%
COc1ccc(NC(=O)CN2C(=O)/C(=C3\SC(=S)N(CCC(=O)O)C3=O)c3ccccc32)cc1,?,?,-9,-21%,-9%,1%
S=c1[nH]nc(-c2ccco2)n1-c1ccccc1Cl,36%,-4%,-28,-1%,6%,?
O=C(Nc1ccc2nc3n(c(=O)c2c1)CCCCC3)c1cc([N+](=O)[O-])ccc1F,10%,?,1,16%,17%,-21%
O=C(CCCCCNC(=S)Nc1ccc(Cl)cc1)C[N+](=O)[O-],12%,-18%,-18,2%,1%,11%
CC[C@H](C)[C@H](NC(=O)[C@H](C)NC(=O)[C@H](CC(=O)O)NC(=O)[C@H](CO)NC(=O)[C@@H](N)Cc1cnc[nH]1)C(=O)N[C@@H](Cc1ccccc1)C(=O)N[C@H](C(=O)N[C@@H](CCC(N)=O)C(=O)N[C@@H](CCC(N)=O)C(=O)N[C@@H](Cc1ccc(O)cc1)C(=O)N[C@@H](CO)C(=O)N[C@@H](CCCCN)C(=O)N[C@@H](CC(C)C)C(=O)N[C@@H](CC(C)C)C(=O)N[C@@H](C)C(=O)N[C@@H](CCCCN)C(=O)N[C@@H](CC(C)C)C(=O)N[C@@H](C)C(=O)N[C@@H](CC(C)C)C(=O)N[C@@H](CCC(N)=O)C(=O)N[C@@H](CCCCN)C(=O)N[C@@H](Cc1ccc(O)cc1)C(=O)N[C@@H](CC(C)C)C(=O)N[C@@H](C)C(=O)N[C@@H](CO)C(=O)N[C@H](C(=O)N[C@@H](CC(C)C)C(=O)NCC(=O)N[C@@H](CO)C(=O)N[C@@H](CCCNC(=N)N)C(=O)N[C@H](C(=O)N[C@@H](CO)C(=O)N1CCC[C@H]1C(=O)N1CCC[C@H]1C(=O)N1CCC[C@H]1C(N)=O)[C@@H](C)O)[C@@H](C)CC)[C@@H](C)O,.,.,.,.,12%[60.1 µM],.
Cc1ccc(C)c(N(C(=O)c2csnn2)C(C(=O)NC2CCCCC2)c2cccnc2)c1 (centres undefined),49%,-4%,5,11%,0%,2%
O=c1[nH]c(/C=C/c2cccc3ccccc23)nc2ccccc12,83%,-14%,-11,8%,-4%,3%
CCc1ccc(CNC(=O)c2cc3c(=O)n(Cc4cccs4)ccc3nc2C)cc1,?,11%,.,0%,-19%,50µM*
NC(=O)C(=O)N/N=C/c1c2ccccc2cc2ccccc12,22%,9%,5,25µM*,-11%,1%
Cc1ccc(C(=O)N2CCN(CCc3ccncc3)CC2)cc1,14%,0%,.,-2%,-9%,-21%
CC(=O)c1cccc(NC(=O)Cn2cc(C(=O)c3cccc(Cl)c3)c(=O)c3ccc(C)nc32)c1,89µM*,-1%,.,-20%,-7%,15%
COc1cccc(NC(=O)C2CCCN(c3ncnc4onc(-c5ccc(F)cc5)c34)C2)c1 (centres undefined),?,-16%,.,-15%,-1%,10%
COc1ccc(/C=C/c2ccc3ccccc3[n+]2C)cc1OC,-87%,-2%,-2,-15%,?,28µM*
O=C(Nc1ccc(-c2cn3ccccc3n2)cc1)c1cccs1,?,?,-10,-24%,?,10µM*
O=C1CSC(=S)N1Nc1ccccc1,32µM*,-9%,-21,9%,-6%,.
Cc1ccc(OCC(=O)NNC(=O)c2ccc(NC(=O)C3CC3)cc2)c(C)c1,26%,-21%,3,-7%,-9%,1%
O=c1cc(-c2ccc(Br)cc2)[nH][nH]1,91%,-5%,1,-9%,4%,12%
Cc1ccc(-c2c(CN3CCN(c4cc(Cl)ccc4C)CC3)csc2C)cc1,-1%,-13%,.,-5%,-9%,21%
SMILES,Pol iota inh,POLH inh,PI5P4Ka inh,FEN1 inhibitor,Pol kappa inh,POLB inh
Cc1c(C(=O)OCC(=O)NCC2CCCO2)cccc1[N+](=O)[O-] (centres undefined),14%,0%,-11,-3%,1%,7%
CCC(Sc1nnc(C)n2c1cc1occc12)C(=O)Nc1ccccc1F (centres undefined),10%,-12%,.,-8%,-15%,-2%
Cc1nn(-c2cccc(C(F)(F)F)c2)c(Cl)c1/C=N/Nc1cccc(C(=O)O)c1,0%,-9%,-2,-13%,1%,56µM*
Nc1nc(NCc2ccc(Cl)cc2)nc(NCCO)c1[N+](=O)[O-],47%,5%,-57*,-5%,-9%,22%
C=CCSc1ncccc1C(=O)O,100µM*,-18%,.,2%,-11%,0%
Clc1ccc(-c2ccc(-c3nn4c(-c5ccco5)nnc4s3)o2)cc1,?,79µM*,.,-23%,-22%,.
Cc1ccc(C)c(S(=O)(=O)N2CCN(C(=O)c3ccc(OCc4c(C)noc4C)cc3)CC2)c1,6%,-13%,4,10%,-5%,.
COC(=O)c1[nH]c2c(c1C)C(=O)CC(c1ccccc1)C2 (centres undefined),-12%,11%,.,-12%,-10%,-24%
O=C1CC(c2ccc(Cl)cc2)CC(=O)C1CS(=O)(=O)c1ccccc1 (centres undefined),41%,13%,-58*,-2%,-3%,-4%
COc1ccc(-[n+]2c(C)cc(/C=C3\Sc4ccccc4N3C)cc2C)cc1,24%,-19%,-6,22µM*,-5%[60.1 µM],35µM*
O=C(NCCc1ccccc1F)C1CC(=O)N(c2ccc3c(c2)OCCO3)C1 (centres undefined),.,-1%,1,.,.,.
COc1ccc(NS(=O)(=O)c2ccc(NC(=S)NC(=O)/C=C/c3ccccc3)cc2)nn1,?,79µM*,-20,-4%,-16%,11%
CCCC[C@@H]1C[C@H]1[C@@H](NC(=O)c1ccco1)c1ccc(C(=O)OC)cc1,12%,32µM*,?,8%,-18%,.
CCOC(=O)c1c(NC(C)=O)sc2c(OCC(O)CNC(C)(C)C)c(Br)ccc12 (centres undefined),?,-18%,2,22µM*,-14%,0%
COc1cc(C2C(C#N)=C(N)OC3=C2C(=O)CCC3)c([N+](=O)[O-])cc1OC (centres undefined),7.1µM*,20µM*,-13,?,89µM*,2%
O=C(O)c1ccccc1N/N=C/c1cc(Br)cc(Br)c1O,?,79µM*,?,?,-22%,?
Cc1noc(/C=C/c2ccco2)c1S(=O)(=O)N1CCC(C(=O)N2CCc3ccccc3C2)CC1,45µM*,?,.,3%,-35%,-111%
O=C(/C=C/c1ccc2c(c1)OCO2)Nc1nc(-c2ccc(F)cc2F)cs1,.,.,.,.,.,22µM*
CCOC(=O)c1ccc(NC(=O)Nc2ccn(C)n2)cc1,89µM*,-4%,.,-3%,-17%,30%
O=C(COC(=O)c1cccnc1)Nc1ccc2c(c1)OCO2,20%,-4%,3,18%,-6%,-20%
Cc1cccc(/C=N/n2c(C)nc3ccccc3c2=O)c1,-18%,-3%,1,8%,7%,23%
Cc1occc1C(=O)N1CCCC(N2CCN(c3ccccc3F)CC2)C1 (centres undefined),7%,-13%,-2,-4%,-11%,47%
CCOc1ccc(C(C(=O)NC2CCCCC2)N(C(=O)Cc2cccs2)c2ccc(-n3cnnn3)c(OC)c2)cc1 (centres undefined),6%,-9%,6,-4%,1%,?
O=c1c2ccccc2sn1-c1cc(S(=O)(=O)N2CCOCC2)ccc1N1CCOCC1,38%,-11%,.,32µM*!,3%,11%
